Records with an inconclusive call do not appear. Activity calls are given as the source filed them. Unless noted, the call rests on the fitted dose curve; in most records, active means well fitted curve in the direction sought with a large enough effect; inconclusive means small, poorly fitted or top-dose-only effect, or another doubt; inactive means no such curve, though single readings can be large; an effect the other way counts as inactive or inconclusive.
What was measured:
[1] = AP1 Signaling Pathway (AID 357; active means well fitted curve in either direction with a large enough effect, not every such curve was filed as active;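 further: ME-180 reporter cells stimulated with EGF at its EC50 level; on the % scale 0 is the no-effect control and ±100 the full control effect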); conditions: ME-180 AP-1-bla reporter, EGF-induced, beta-lactamase ratio, 5 h; at 7.69 µM (top of the series) unless noted
Summary of the method: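 AP-1-bla ME-180 cells, Opti-MEM + 0.5% dialyzed FBS, plated overnight 37 °C. Cpd titration + EC50 EGF, 5 h 37 °C. CCF4 2.5 h RT; ex 405, em 460/530 ratio → %activity, AC50.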

[2] = NFAT Signaling Pathway (AID 444; active means well fitted curve in either direction with a large enough effect, not every such curve was filed as active;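 further: carbachol stimulus at about its EC50 of 1 µM final; on the % scale 0 is the no-effect control and ±100 the full control effect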); conditions: Jurkat NFAT-bla M1, carbachol, beta-lactamase ratio, 5 h; at 7.69 µM (top of the series) unless noted
Summary of the method: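 Read-out: CCF4 FRET ratio (460 nm/530 nm) after 1 h RT dye loading, used for %activity and AC50 from titration series. Cells: Jurkat NFAT-β-lactamase/M1 line, treated with compound plus 1 uM carbachol for 5 h, 37 °C.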

[3] = Stat Signaling Pathway (AID 446; active means well fitted curve in either direction with a large enough effect, not every such curve was filed as active;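 further: ME-180 cervical cancer cells given 40 pM IL-6 alongside compound; SIE-controlled beta-lactamase reporter measured as 460/530 nm FRET emission ratio; on the % scale 0 is the no-effect control and ±100 the full control effect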); conditions: ME-180 SIE beta-lactamase reporter, IL-6 stimulated, 5 h; at 7.69 µM (top of the series) unless noted
Summary of the method: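 ME-180 cells carrying a SIE-driven beta-lactamase reporter are stimulated with 40 pM IL-6 for 5 h at 37C in the presence of compound. The 460/530 nm FRET substrate ratio is read after 2.5 h at RT. Data are normalised to 300 pM IL-6 and to 125 nM JAK inhibitor controls.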

[4] = biological target: Cytochrome P450 1A2 (Homo sapiens) (UniProt P05177); experiment: p450-cyp1a2 (AID 410; calls by dose curve;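 further: -100% = full effect of reference inhibitor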)
Summary of the method: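 Inhibition was calculated relative to 57 uM furafylline (full inhibition). The reaction used human CYP1A2 at 20nM with Luciferin-ME at its Km, 100uM, driven by an NADPH-regenerating system for 60 min at room temperature.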

[5] = biological target: Glucocorticoid receptor (Homo sapiens) (UniProt P04150); experiment: GR-EFC Redistribution (AID 451; calls by dose curve; further: potency means the concentration at half of the fitted maximal effect); conditions: CHO-K1 GR-EFC translocation, beta-gal luminescence, 2 h
Summary of the method: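 Translocation of GR-ED fusion to nuclear EA restores b-gal, read by luminescence after 1 h room-temperature detection. Engineered CHO-K1 biosensor cells, 1,000/well, exposed 2 h at 37 C to titrations up to 46 uM final.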

[6] = biological target: 3',5'-cyclic-AMP phosphodiesterase 4B (Homo sapiens) (UniProt Q07343); experiment: qHTS Assay for Inhibitors of PDE-IV (AID 607; active means well fitted activation curve with a large enough effect in the main read-out, with a control signal flat, not every such curve was filed as active; further: % of control where 0% means no effect)
Summary of the method: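 HEK293 ACTOne cells with CNG channel (1000/well), endogenous PDE4; membrane potential dye, compounds up to 22.9 uM final. Fluorescence Ex 535/Em 590; RO 20-1724 (100 uM final) as reference.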

[7] = qHTS for differential inhibitors of proliferation of Plasmodium falciparum line 7G8 (AID 1815);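 further: potency means the concentration at half of the fitted maximal effect; parasite growth measured after three days of incubation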
[8] = qHTS for differential inhibitors of proliferation of Plasmodium falciparum line HB3 (AID 1886); conditions: Potency: Plasmodium falciparum HB3 proliferation inhibition;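 further: parasites grown with compound for 72 h before SYBR Green readout; plate controls were vehicle for no effect and reference inhibitor for full effect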
[9] = biological target: Transient receptor potential cation channel subfamily V member 1 (Homo sapiens) (UniProt Q8NER1); experiment: HTS Assay for Compounds that Act as Enhancers of the Vanilloid Receptor 1 (AID 488979); further: 0% is about no effect
Summary of the method: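 Calcium influx kinetics via Fluo-8 (480/520 nm) in TRPV1-expressing cells, 2000/well cultured overnight at 35.5C. Compound-alone read 3 min (agonist phase), followed by EC20 capsaicin challenge for 2 min (enhancer phase).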

[10] = biological target: Thyrotropin receptor (Homo sapiens) (UniProt P16473); experiment: qHTS Assay for Antagonists of the Thyroid Stimulating Hormone Receptor (AID 488980); further: 0% is about no effect
Summary of the method: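 Inhibition of TSH-stimulated cAMP accumulation was quantified by homogeneous time-resolved FRET in TSHR-transfected HEK293 cells. Agonist: TSH, 4 nM final (EC80).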

[11] = biological target: Thyrotropin-releasing hormone receptor (Homo sapiens) (UniProt P34981); experiment: qHTS for Small Molecule Agonists and Allosteric Enhancers of Human TRH Receptor: Validation Screen for Agonists (AID 493127;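 active means calcium activation more than 3 SD above the typical response in the agonist read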;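 further: intracellular calcium rise by fluo-8 fluorescence before TRH EC20 addition; 0% is about no effect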); conditions: TRH receptor agonist cell assay; at 2 µM; hits give high values
Summary of the method: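 Gq-coupled calcium mobilization in TRHR cells after compound addition, monitored kinetically with fluo-8 dye on an FDSS reader.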

[12] = Validation screen for small molecules that induce DNA re-replication in SW480 colon adenocarcinoma cells (AID 504364); further: 0% is about no effect
Summary of the method: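 Cells are treated 48 hr with test compound, stained 40 min with Hoechst at 37 C, and scanned for nuclear fluorescence; compounds inducing re-replication increase nuclei with elevated intensity.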

[13] = biological target: Androgen receptor (Homo sapiens) (UniProt P10275); experiment: qHTS assay for small molecule agonists of androgen receptor signaling (AID 588515; active means well fitted curve in the direction sought with a large enough effect in the signal ratio, with a control signal flat; the % refers to the signal ratio; further: on the % scale 0 is the no-effect control and ±100 the full control effect); conditions: AR-UAS-bla HEK293, beta-lactamase ratio, agonist 16 h; hits give high values
Summary of the method: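 EC50 and efficacy came from Hill fits of titrations (up to 92 uM) normalized to 30 nM R1881 as 100% and DMSO as 0%. Compound exposure was 16 h at 37 C on AR-UAS-bla HEK293 cells, with a 405/460/530 nm CCF4 fluorescence read.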

[14] = biological target: Thyroid hormone receptor beta (Homo sapiens) (UniProt P10828); experiment: qHTS assay for small molecule agonists of thyroid hormone receptor beta signaling (AID 588545; calls by dose curve)
Summary of the method: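 Agonist-mode beta-lactamase reporter assay, HEK 293 cells, 2% charcoal/dextran FBS; cells plated 4 hrs, compound 18 hrs at 37 C, CCF4 2 hrs RT. Normalized to 10 nM T3 (100%) and DMSO (0%); Hill fit gives EC50, efficacy.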

[15] = biological target: Voltage-gated inwardly rectifying potassium channel KCNH2 (Homo sapiens) (UniProt Q12809); experiment: qHTS Assay for Small Molecule Inhibitors of the Human hERG Channel Activity (AID 588834);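 further: top concentration of the series differs between compounds; on the % scale 0 is the no-effect control and ±100 the full control effect; lower thallium flux fluorescence means stronger hERG block; nearly all actives have a fitted effect of over 50% in size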
Summary of the method: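 Blockade is seen as reduced FluxOR thallium-flux fluorescence in U2OS cells expressing hERG from a BacMam construct, in Opti-MEM with 2% FCS. Concentration-response data fitted to the Hill equation for AC50.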

[16] = qHTS assay for small molecule activators of the nuclear factor-kappa B (NF-kB) signaling pathway (AID 651749; active means well fitted activation curve with a large enough effect in the signal ratio; the % refers to the signal ratio; further: % of control where 0% means no effect); conditions: NF-kB-bla ME-180 cells, beta-lactamase FRET ratio, 16 h; hits give high values
Summary of the method: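 Stably transfected ME-180 line; NF-kB response element upstream of beta-lactamase. Treatment: compound or DMSO, 16 hr. Detection: fluorescent FRET substrate.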

[17] = Primary qHTS for small molecule stabilizers of the endoplasmic reticulum resident proteome: Secreted ER Calcium Modulated Protein (SERCaMP) assay (AID 1508630); further: on the % scale 0 is the no-effect control and ±100 the full control effect
Summary of the method: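 GLuc-SERCaMP-expressing SH-SY5Y cells, pretreated 16 h with compound, are challenged with thapsigargin to empty ER calcium stores; after 4 h, coelenterazine is added directly to the medium and luminescence is imaged.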

CP266 = experiment: qHTS profiling for inhibitors of Plasmodium falciparum proliferation (AID 504749);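 further: 0% = DMSO vehicle and full inhibition = artemisinin control; nearly all actives have a fitted effect of over 60% in size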; conditions: P. falciparum in erythrocytes, SYBR Green DNA, 72 h; series mostly up to 28.7 µM
Summary of the method: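 Three-day growth assay of blood-stage parasites in erythrocytes (0.3% parasitemia, 2.5% hematocrit) at 37 C, 5% CO2, quantified by SYBR Green DNA staining after overnight detergent lysis.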

[18] = Confirmation and Secondary Assay for Modulators of Hemoglobin Beta Chain Splicing at IVS2 654 locus (AID 910);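 further: HeLa cells stably carrying EGFP split by mutant beta-globin IVS2-654 intron; per-well total GFP intensity by laser scanning cytometry after 2-day treatment; % of control where 0% means no effect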
Summary of the method: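 Readout: per-well total peak green fluorescence (488 nm ex, 500–520 nm em) from objects 5–250 µm, reflecting correct splicing of an EGFP-654 reporter. Compounds were applied for 2 days at 37 °C to overnight-plated HeLa EGFP-654 cells; controls were DMSO and 500 nM IVS2-654 PNA.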

[19] = Confirmation and Secondary Assay for Modulators of Hemoglobin Beta Chain Splicing at IVS2 705 locus (AID 930);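 further: HeLa cells stably expressing the EGFP-705 splicing reporter; GFP fluorescence per well restored by corrected splicing of the IVS2-705 intron in EGFP; % of control where 0% means no effect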
Summary of the method: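 Fluorescence gain (488 nm laser, 500-520 nm PMT) reflects restored correct splicing of a mutant IVS2-705 intron inside EGFP in stably transfected HeLa cells after 2-day compound treatment.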

Glucocorticoid receptor (Homo sapiens), sequence (P04150 whole entry, looked up, the tested form may be a part): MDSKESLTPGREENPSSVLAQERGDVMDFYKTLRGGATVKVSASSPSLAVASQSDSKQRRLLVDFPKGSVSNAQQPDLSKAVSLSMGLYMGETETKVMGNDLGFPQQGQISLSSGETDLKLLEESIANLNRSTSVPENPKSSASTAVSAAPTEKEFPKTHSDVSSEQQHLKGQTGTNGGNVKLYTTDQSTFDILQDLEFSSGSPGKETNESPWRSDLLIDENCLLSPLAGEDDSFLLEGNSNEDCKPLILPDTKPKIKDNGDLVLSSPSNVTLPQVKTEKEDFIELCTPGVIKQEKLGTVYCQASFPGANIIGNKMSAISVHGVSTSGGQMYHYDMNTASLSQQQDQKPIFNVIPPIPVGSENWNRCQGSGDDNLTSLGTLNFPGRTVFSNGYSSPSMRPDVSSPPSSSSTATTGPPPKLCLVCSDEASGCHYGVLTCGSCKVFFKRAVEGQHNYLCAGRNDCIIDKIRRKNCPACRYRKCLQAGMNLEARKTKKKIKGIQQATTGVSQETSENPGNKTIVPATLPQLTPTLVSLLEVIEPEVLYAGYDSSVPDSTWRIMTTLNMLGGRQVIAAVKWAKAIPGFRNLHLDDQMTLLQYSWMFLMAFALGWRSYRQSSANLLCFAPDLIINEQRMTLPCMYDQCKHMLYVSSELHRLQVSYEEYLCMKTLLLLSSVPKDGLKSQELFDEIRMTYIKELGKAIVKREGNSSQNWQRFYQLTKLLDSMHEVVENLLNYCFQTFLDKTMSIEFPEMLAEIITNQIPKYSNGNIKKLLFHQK
Voltage-gated inwardly rectifying potassium channel KCNH2 (Homo sapiens), sequence (Q12809 whole entry, looked up): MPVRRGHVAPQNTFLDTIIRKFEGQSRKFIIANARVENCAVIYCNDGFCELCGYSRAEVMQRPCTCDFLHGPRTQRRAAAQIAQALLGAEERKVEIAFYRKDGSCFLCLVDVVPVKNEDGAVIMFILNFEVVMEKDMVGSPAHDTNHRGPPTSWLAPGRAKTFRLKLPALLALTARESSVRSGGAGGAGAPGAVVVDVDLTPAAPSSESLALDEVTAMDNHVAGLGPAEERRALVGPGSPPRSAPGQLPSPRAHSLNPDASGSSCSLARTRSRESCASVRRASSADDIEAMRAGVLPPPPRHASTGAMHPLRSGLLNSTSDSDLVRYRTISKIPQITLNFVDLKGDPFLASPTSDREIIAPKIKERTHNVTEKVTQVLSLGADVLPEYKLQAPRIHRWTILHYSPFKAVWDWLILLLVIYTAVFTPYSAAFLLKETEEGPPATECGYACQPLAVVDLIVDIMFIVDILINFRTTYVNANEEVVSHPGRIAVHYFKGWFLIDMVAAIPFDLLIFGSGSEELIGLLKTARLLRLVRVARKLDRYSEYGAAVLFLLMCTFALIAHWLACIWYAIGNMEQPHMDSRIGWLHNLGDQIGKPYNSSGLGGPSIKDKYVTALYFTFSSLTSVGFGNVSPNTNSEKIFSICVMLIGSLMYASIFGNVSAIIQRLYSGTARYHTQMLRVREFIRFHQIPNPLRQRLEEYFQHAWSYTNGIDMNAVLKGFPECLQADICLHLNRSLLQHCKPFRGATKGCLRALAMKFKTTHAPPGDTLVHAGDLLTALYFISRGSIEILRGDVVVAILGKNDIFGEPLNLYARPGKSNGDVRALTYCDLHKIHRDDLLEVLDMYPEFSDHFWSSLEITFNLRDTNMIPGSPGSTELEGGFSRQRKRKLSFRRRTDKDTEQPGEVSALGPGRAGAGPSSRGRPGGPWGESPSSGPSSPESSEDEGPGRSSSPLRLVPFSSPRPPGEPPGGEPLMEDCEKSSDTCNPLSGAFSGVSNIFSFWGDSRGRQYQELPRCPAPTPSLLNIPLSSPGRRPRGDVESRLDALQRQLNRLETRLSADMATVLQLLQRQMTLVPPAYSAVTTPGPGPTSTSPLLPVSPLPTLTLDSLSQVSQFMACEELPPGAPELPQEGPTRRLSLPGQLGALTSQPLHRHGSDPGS
Cytochrome P450 1A2 (Homo sapiens), sequence (P05177 whole entry, looked up): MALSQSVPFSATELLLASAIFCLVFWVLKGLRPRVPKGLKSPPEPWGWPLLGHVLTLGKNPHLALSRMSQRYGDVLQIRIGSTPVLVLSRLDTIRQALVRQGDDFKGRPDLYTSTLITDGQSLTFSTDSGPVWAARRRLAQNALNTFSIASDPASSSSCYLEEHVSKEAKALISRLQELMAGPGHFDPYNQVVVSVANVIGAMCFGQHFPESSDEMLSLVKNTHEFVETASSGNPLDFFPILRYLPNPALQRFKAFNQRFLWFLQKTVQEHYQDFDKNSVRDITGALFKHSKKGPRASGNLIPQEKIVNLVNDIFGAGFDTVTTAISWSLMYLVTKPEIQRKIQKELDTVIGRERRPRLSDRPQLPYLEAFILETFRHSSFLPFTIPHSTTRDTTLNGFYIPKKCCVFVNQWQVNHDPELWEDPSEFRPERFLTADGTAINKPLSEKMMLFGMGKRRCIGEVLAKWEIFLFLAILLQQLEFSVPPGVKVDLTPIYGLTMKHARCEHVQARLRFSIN
Thyrotropin-releasing hormone receptor (Homo sapiens), sequence (P34981 whole entry, looked up): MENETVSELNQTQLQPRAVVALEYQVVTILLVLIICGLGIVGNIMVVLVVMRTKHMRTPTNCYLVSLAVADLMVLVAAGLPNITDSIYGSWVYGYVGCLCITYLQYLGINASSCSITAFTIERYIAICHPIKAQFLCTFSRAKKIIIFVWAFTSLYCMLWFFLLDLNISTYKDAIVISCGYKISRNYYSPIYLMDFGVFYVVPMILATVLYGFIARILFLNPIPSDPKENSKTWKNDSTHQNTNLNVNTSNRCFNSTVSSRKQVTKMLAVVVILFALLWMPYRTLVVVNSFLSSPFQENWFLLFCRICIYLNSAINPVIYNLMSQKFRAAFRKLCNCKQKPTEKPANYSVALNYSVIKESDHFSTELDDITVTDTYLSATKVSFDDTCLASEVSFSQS
Thyroid hormone receptor beta (Homo sapiens), sequence (P10828 whole entry, looked up): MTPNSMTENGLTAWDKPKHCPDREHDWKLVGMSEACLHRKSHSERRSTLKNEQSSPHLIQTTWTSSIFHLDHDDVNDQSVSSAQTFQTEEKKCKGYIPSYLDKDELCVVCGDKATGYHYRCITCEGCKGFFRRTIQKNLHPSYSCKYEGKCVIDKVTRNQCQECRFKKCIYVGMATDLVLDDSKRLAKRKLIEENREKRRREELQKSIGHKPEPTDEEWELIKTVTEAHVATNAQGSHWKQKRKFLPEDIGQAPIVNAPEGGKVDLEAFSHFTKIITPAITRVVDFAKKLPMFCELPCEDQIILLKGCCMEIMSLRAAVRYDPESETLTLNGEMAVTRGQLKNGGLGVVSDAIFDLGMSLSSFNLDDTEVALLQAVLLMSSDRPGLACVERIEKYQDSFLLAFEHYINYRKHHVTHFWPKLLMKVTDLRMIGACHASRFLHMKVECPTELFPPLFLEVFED
3',5'-cyclic-AMP phosphodiesterase 4B (Homo sapiens), sequence (Q07343 whole entry, looked up): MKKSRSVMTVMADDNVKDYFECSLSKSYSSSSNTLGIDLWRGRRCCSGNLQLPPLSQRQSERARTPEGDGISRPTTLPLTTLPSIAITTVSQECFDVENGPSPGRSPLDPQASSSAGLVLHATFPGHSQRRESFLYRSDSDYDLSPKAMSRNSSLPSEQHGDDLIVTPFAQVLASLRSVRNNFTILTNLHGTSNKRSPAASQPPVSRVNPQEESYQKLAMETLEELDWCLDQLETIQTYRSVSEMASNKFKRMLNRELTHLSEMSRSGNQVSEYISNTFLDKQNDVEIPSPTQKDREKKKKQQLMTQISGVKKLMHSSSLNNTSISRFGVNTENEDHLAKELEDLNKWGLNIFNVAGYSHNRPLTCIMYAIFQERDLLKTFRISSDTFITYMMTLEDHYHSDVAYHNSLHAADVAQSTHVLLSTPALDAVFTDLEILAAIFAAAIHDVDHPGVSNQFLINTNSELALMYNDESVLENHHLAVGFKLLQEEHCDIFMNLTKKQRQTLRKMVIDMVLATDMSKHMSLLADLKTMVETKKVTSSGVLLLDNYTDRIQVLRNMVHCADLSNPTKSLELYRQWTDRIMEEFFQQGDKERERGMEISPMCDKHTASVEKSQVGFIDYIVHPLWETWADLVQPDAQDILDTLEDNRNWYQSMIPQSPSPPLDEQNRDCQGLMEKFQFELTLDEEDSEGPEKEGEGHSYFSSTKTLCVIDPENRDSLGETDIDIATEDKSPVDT
Transient receptor potential cation channel subfamily V member 1 (Homo sapiens), sequence (Q8NER1 whole entry, looked up): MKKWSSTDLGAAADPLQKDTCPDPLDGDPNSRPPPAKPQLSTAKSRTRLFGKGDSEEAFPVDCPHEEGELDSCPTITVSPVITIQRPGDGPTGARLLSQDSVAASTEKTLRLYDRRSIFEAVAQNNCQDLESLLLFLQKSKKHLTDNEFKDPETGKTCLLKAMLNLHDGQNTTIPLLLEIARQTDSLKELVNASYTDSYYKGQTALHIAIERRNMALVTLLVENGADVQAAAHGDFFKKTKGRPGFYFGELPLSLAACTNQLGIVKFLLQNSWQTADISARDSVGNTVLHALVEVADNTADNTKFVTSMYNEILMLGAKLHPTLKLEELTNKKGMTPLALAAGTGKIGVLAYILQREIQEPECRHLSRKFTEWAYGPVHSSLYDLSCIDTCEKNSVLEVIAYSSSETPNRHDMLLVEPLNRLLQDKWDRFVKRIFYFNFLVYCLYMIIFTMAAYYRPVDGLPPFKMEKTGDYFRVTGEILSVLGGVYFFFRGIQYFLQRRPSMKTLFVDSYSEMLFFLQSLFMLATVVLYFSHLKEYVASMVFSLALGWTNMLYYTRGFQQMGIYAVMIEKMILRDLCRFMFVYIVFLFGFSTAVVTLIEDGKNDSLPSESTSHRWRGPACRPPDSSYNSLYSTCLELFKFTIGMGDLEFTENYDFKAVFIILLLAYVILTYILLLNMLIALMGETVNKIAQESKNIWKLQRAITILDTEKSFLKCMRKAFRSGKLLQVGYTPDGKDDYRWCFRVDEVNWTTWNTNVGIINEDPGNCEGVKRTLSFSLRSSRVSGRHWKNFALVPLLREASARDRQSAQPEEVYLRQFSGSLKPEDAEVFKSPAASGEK

C[C@@]12C(=O)OC(=O)[C@]1(C)[C@H]1CC[C@@H]2O1
active: activity change, negative = inhibition [1] -102% [at 17.2 µM] | activity change, negative = inhibition [2] -99.7% [at 17.2 µM] | activity, negative = inhibition [3] -85.9% [at 17.2 µM]

CN(CCOc1ccc(C[C@H](Nc2ccccc2C(=O)c2ccccc2)C(=O)O)cc1)c1ccccn1
inactive: Potency [4] | Potency [5] > 46 µM | Potency [6] | Potency [8] | outcome [9] | outcome [10] | activation [11] 2.06% | outcome [12] | activation [13] -13.2% | outcome [14] | Potency [15] | activation [16] 1.83% | Potency [17]
active: Potency [7] 8.91 µM

CC(/C=C1\SC(=S)N(CC(=O)O)C1=O)=C\c1ccccc1
inactive: Potency (CP266)

COC1=C(OC)C(=O)C(C/C=C(\C)CC/C=C(\C)CC/C=C(\C)CC/C=C(/C)CC/C=C(\C)CC/C=C(\C)CC/C=C(\C)CC/C=C(\C)CC/C=C(\C)CCC=C(C)C)=C(C)C1=O
inactive: outcome [18] | outcome [19]

C=C1CCC2[C@](C)(CO)C(O)CC[C@]2(C)C1C/C=C1/C(=O)OCC1O (stereo not given in full)
inactive: outcome [18] | outcome [19] | Potency (CP266)

C[C@H]1CC2[C@@H]3CCC4=CC(=O)C=C[C@]4(C)[C@@]3(F)[C@@H](O)C[C@]2(C)[C@@]1(O)C(=O)CO (stereo not given in full)
inactive: outcome [12] | Potency [15]
